p53 reactivation – qHTS assay for re-activators of p53 using a Luc reporter; H1299 p53-A138V BP100-luciferase reporter, luminescence, 24 h; Potency, µM (doses to about 92.2 µM), for inactives: at the highest dose activity change, positive = activation, actives largely listed as activators; hit rate 0.063% among 320,000; also: potency is read from the fitted curve at half-maximal effect; % of control where 0% means no effect; nearly all actives have a fitted effect of over 45% in size
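p53-null H1299 cells stably carrying temperature-sensitive p53-A138V and a BP100-luciferase reporter were pinned with compounds (4-point, 1:5 series) and held 24 hrs at 37 deg C. Luminescence was read 10 min after detection reagent.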
S-ASM inh – Inhibitors of Secretory Acid Sphingomyelinase (S-ASM): qHTS; placental ASM, HMU-PC fluorogenic substrate, 60 min; Sphingomyelin phosphodiesterase (Homo sapiens), P17405; hit rate 0.006% among 340,000; Potency, µM (doses to about 57.5 µM), without a hit: at the highest dose activity change, negative = inhibition, hits mostly inhibitors; AID 504937, 2011; also: potency is read from the fitted curve at half-maximal effect
Target sequence (P17405 47-631 limits assumed): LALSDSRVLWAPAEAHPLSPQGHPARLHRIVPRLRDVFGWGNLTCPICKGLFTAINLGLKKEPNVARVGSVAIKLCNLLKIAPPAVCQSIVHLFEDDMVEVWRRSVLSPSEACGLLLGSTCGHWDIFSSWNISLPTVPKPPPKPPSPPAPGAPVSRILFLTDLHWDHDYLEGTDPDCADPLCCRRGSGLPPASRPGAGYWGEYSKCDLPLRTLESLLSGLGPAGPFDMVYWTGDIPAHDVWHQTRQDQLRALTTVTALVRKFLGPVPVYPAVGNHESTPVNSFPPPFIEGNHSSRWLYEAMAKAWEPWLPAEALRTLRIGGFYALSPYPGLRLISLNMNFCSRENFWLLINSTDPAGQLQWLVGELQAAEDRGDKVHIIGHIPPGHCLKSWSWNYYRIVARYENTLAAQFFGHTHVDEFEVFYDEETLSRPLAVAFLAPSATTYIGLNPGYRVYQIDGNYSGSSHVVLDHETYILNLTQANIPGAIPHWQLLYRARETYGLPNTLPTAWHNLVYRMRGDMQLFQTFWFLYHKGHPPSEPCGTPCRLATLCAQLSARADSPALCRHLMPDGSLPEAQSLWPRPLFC
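HMU-PC0 cleavage (9 uM final) by human placental ASM, 60 min at 37 °C following 10 min compound exposure at RT; stopped at pH 10, fluorescence Ex 386/Em 447 nm.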
ALOX12 inh – Primary qHTS assay for inhibitors of human arachidonate 12S-lipoxygenase (ALOX12): Round 2. purified 12hLO, xylenol orange hydroperoxide absorbance. Potency, µM (highest dose often 108 µM), for the others: at the top dose activity change, negative = inhibition, hits mostly inhibitors. hit rate 1.1% among 580,000. AID 1671190, 2021; also: potency is read from the fitted curve at half-maximal effect; % is scaled to controls: 0 for no effect and ±100 for the full control effect
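Purified human 12hLO (150 nM final) in 25 mM Hepes, 0.01% Triton X-100, pH 7.0 was preincubated 15 min at room temperature with compound. Then 40 uM arachidonic acid was added, 30 min. Hydroperoxide was read by Fe-XO absorbance ratio 573/405 nm.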
PINK1 expr mod – A Quantitative High throughput Screen to Identify Chemical Modulators of PINK1 Expression. PINK1 immunofluorescence, high-content cytometry, 24 h. Potency, µM (top dose mostly 76.6 µM), inactives show top-dose activation (PINK1 increase), hits mostly activators. hit rate 0.2% among 410,000. AID 624263, 2012; active = well fitted activation curve with a large enough effect; inconclusive = small, poorly fitted or top-dose-only effect; cell line not stated here; also: potency is read from the fitted curve at half-maximal effect; % of control where 0% means no effect; nearly all actives have a fitted effect of over 65% in size
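Fluorescence from anti-PINK1 antibody, together with nuclear and cell stains, was scanned on a laser-scanning cytometer. Before staining, stable-line cells were incubated 24 hours with compounds at 5 concentrations; primary antibody 12 h at 10 degrees C.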
CCT modulator – High-Throughput Screening for Modulators of Cytosolic Chaperonin Activity; hit rate 0.3% among 360,000; purified chaperonin ATPase assay, HTRF ADP detection, 30 min; activity change, % (no concentration beside the values), hits read low; in the data active = activity change below about -30%; also: % is scaled to controls: 0 for no effect and ±100 for the full control effect
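First, chaperonin was dispensed at 40 nM or 20 nM final depending on batch activity. Next, compounds were pinned at 76 uM and ATP added at 10 uM. After 30 min at 37 °C, ADP detection reagents ran 30 min at ambient temperature.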
Mm-Cpn inhibitor – Inhibitors of TCP-1 ring complex (TRiC) of Methanococcus maripaludis (MmCpn): qHTS. purified Mm-Cpn ATPase, ADP Transcreener TR-FRET. Potency, µM (series often up to 76.9 µM), inactives show at the highest dose activity, negative = inhibition, most hits filed as inhibitors. hit rate 0.031% among 330,000. AID 504842, 2011; also: potency is read from the fitted curve at half-maximal effect; % is scaled to controls: 0 for no effect and ±100 for the full control effect; nearly all actives have a fitted effect of over 80% in size
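25 nM Mm-CPN + cpd, 10 min 37°C; + 10 uM ATP, 30 min 37°C; buffer 30 mM Tris pH 7.4, 100 mM KCl, 5 mM MgCl2, 1 mM DTT; Transcreener ADP HTRF detection 30 min RT.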
* = called active by the depositor; ? = inconclusive; . = not tested or not shown; ! = repeats disagree; [ ] = remark or other dose. In the library only some 1.4% were active in any assay of this set; here they are far more common. Unless noted, calls follow the shape of the dose curve; as a rule, active = well fitted curve in the direction sought with a large enough effect; inconclusive = small, poorly fitted or top-dose-only effect, or another doubt; inactive = no such curve, though single readings can be large; an effect the other way counts as inactive or inconclusive.

SMILES	p53 reactivation	S-ASM inh	ALOX12 inh	PINK1 expr mod	CCT modulator	Mm-Cpn inhibitor
COc1ccc(CSc2nnc(Cc3sc(-c4ccccc4)nc3-c3ccccc3)o2)cc1	-1%	-2%	-9%	-2%	2	35µM*
COc1ccc(C2(CNC(=O)/C=C\c3ccco3)CCCC2)cc1OC	6%	-2%	45µM*	1%	2	0%
Cc1cccc(-c2noc([C@@H]3Cc4nc[nH]c4CN3C(=O)NC3CCCCC3)n2)c1	.	.	13µM*	.	.	.
COC(=O)c1sccc1NC(=O)c1ccc(C)cc1	-2%	-3%	0%	2%	-1	-3%
CCN1C(=O)/C(=C\N(C)C)S/C1=N\S(=O)(=O)c1ccc(C)cc1	-4%	1%	10%	2%	-45*	1%
Cc1cc(-c2csc(Nc3ccc(O)cc3)n2)ccc1F	.	.	35µM*	.	.	.
COc1cccc(CCC2CCCN(C(=O)c3ccoc3C)C2)c1 (configuration not stated)	.	.	66%	.	.	.
O=C(/C=C1\C(=O)Nc2ccccc21)/C=C1\C(=O)Nc2ccccc21	-5%	-16%	8.9µM*	9%	-1	-1%
COc1ccc2nc(N3C(=O)/C(=C/c4ccc(Cl)cc4)NC3=S)sc2c1	2%	-4%	5%	22µM*	-1	1%
COc1ccccc1N1CCN(CC(=O)Nc2ccnn2Cc2cccc(Cl)c2)CC1	.	.	32%	.	.	.
CCOc1ccc(C(C)NC(=S)NCc2ccc(Cl)cc2)cc1 (configuration not stated)	-8%	-7%	40µM*	1%	-2	3%
CCN(CC)c1ccc(/C=C2/SC(=O)N(C(C)C)C2=O)o1	-19%	-4%	45µM*	10%	-3	0%
S=C1NCCc2ccc(Cl)cc2C1c1ccccc1Cl (configuration not stated)	3%	-5%	32µM*	3%	2	0%
COC(=O)[C@@]1(C)[C@H]2C(=O)N(Cc3ccccc3)C(=O)[C@H]2[C@H]2CN=C(SCc3ccc(C)cc3)N21	-4%	-1%	40µM*	0%	-2	3%
O=C1NCc2ccccc2CC12CCN(CC1=CCCCC1)C2 (configuration not stated)	.	.	18%[6.33 µM]	.	.	.
Cc1[nH]c2ccccc2c1C(=O)CSc1nnnn1C1CC1	.	.	6%	.	.	.
S=C(NCCc1ccccc1)Nc1ccc(Cl)cc1	?	-2%	?	15%	2	3%
Cn1cccc1CN1CC(N2CCc3ccccc32)C1	.	.	4%[12.5 µM]	.	.	.
COc1ccc(-c2cc(C)nc(SCC(=O)c3cccc([N+](=O)[O-])c3)n2)cc1	-5%	-3%	2%	7%[38.3 µM]	-46*	-8%
CCN(CC)C(N)=S	.	.	-4%	.	.	.
COc1ccc(CN(C)c2nn3c(=O)cc(C)nc3s2)cc1OC	.	.	27%	.	.	.
COc1ccc(-c2nc3ccccc3c(=O)n2NC(=S)N(C)C)cc1	8%	-5%	35µM*	1%	0	-1%
CCN(CC)CCNC(=O)c1ccc(NC(=O)Cc2cccc3ccccc23)cc1	-4%	0%	-27%	5%	0	1%
O=C(CN1C(=O)NC(c2ccccc2Cl)C2=C1COC2=O)Nc1ccc(F)c(Cl)c1 (configuration not stated)	.	.	-1%	.	.	.
Cc1cccc(NC(=O)c2cc(-c3ccco3)nc3ccccc23)n1	13%	157%	28µM*	22%	0	-6%
SMILES	p53 reactivation	S-ASM inh	ALOX12 inh	PINK1 expr mod	CCT modulator	Mm-Cpn inhibitor
Cc1ccc2oc(-c3ccc(NC(=O)c4ccc(C)c([N+](=O)[O-])c4)cc3)nc2c1	.	.	29%	.	.	.
COc1ccc2[nH]c(C(=O)Nc3ncc(C)cc3Br)cc2c1	0%	6%	?	-1%	0	-1%
Oc1c(CN2CCCC(C(F)(F)F)C2)cc(Cl)c2ccccc12 (configuration not stated)	10%	17%	16µM*	23%	2	-2%
Cc1cc(-n2c(C)cc(C(=O)CSc3nnc(COc4ccccc4Cl)o3)c2C)no1	.	.	4%	.	.	.
Cc1ccc2[nH]c3c(c2c1)CN(C(=O)CN1CCN(c2cccc(C)c2C)CC1)CC3	-19%	-8%	40µM*	6%	-5	-6%
O=S(=O)(c1ccc(F)cc1)N1CCC(c2nc3ccccc3[nH]2)CC1	-2%	0%	1%	3%	-2	-1%
CN(C)c1ccc(/C=C/c2ccc3ncccc3c2)cc1	.	.	.	1%	.	.
O=C(NC(=S)NC1CCS(=O)(=O)C1)c1ccccc1 (configuration not stated)	18%	5%	63%	3%	1	-3%
COc1ccc(N(C)C(=O)Cc2noc3ccccc23)c(OC)c1	.	.	-7%	.	.	.
COc1cccc(CC(=O)N2CCC3(CC2)NC(=O)N(c2cccc(F)c2)N3)c1	.	.	5µM*	.	.	.
OCc1ccc(CN2C[C@H](O)C[C@H]2c2nc(-c3ccc(F)cc3)no2)o1	.	.	25µM*	.	.	.
Cc1ccc(/C=N/NC(=O)c2cc(-c3ccccc3)nc3ccccc23)o1	-1%	-4%	-21%	2%	-1	-3%
COc1ccc(CN=C2NN=C(c3ccc(Cl)cc3)CS2)cc1	9%	2%	-5%	-1%	-2	-4%
COc1cc(NC(=S)N[C@H]2CO[C@H]3[C@@H]2OC[C@H]3OC(=O)Nc2ccccc2)cc(OC)c1	.	.	-16%	.	.	.
COc1ccc(OCc2cc(C(=O)NCCN3CCCc4ccccc43)no2)c(Cl)c1	-4%	-1%	16µM*	7%	-3	-12%
CC(=O)Nc1ccc(S(=O)(=O)[C@H]2CS(=O)(=O)C[C@@H]2N2CCC(C)CC2)cc1	.	.	-89%	.	.	.
CNC(=S)N/N=C/c1cn(Cc2ccc(F)cc2)c2ccccc12	4%	?	28µM*	3%	1	0%
Cc1ccc(CNC(=S)Nc2ccccc2Cl)cc1	.	.	45µM*	.	.	.
CC(C(=O)N1CCNC1=O)N(C)Cc1ccc(Cl)c(Cl)c1 (configuration not stated)	.	.	1%	.	.	.
CC(C)c1ccc(NC(=S)NN2C(C)CCCC2C)cc1 (configuration not stated)	14%	-2%	28µM*	-2%	2	3%
CCc1noc(C)c1C(=O)Nc1sc(C)cc1C(=O)OC	.	.	-19%	.	.	.
CC(C)(C)c1ccc(-c2nnc(SCC(=O)O)n2N)cc1	0%	3%	-6%	-1%	0	-1%
FC(F)(F)c1ccc(Cl)c(N/N=C/c2ccc(OCc3ccccc3)cc2)c1	.	.	2.5µM*	.	.	.
COc1cccc(CN2CCN(c3ncccn3)CC2)c1	17%	4%	0.79µM*	-1%	-2	0%
O=C(NC1CCCC1)c1ccc2ncsc2c1	.	.	6%	.	.	.
